How the values were obtained:
Experiment in all cases: DAPPL (digital affinity profiling via proximity ligation, sequencing); 10 mM Tris-HCl pH 7.5, 50 mM NaCl, 1 mM DTT, 4% glycerol, room temperature, 30 min; GST-TFs on glutathione beads, 16-mer random dsDNA library, 0.1% formaldehyde crosslink after washing; high values mean tight binding
[1] = target: T1, FLI1 (Homo sapiens, UniProt Q01543 1-452); settings: protein: recombinant; tags: N-terminal GST; dsDNA, one strand shown
T1 sequence: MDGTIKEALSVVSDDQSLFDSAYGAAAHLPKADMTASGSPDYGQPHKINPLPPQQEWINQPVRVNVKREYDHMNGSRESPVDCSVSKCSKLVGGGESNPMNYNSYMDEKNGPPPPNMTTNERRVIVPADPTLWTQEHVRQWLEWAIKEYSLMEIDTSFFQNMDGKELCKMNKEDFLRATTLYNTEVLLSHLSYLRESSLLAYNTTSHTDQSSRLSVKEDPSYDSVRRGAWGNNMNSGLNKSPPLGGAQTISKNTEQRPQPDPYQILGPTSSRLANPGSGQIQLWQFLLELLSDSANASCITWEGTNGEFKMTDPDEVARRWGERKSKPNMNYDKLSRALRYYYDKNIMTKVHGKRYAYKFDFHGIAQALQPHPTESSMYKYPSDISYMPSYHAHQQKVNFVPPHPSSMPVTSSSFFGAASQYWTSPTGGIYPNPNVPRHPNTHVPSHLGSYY
In short: (§1)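 Pools were built from human transcription factors expressed in yeast as GST fusions, captured on glutathione beads and DNA-barcoded, along with a tag-only sample. Incubation with 200 nmole of a 16-mer random double-stranded DNA library lasted 30 min at room temperature in Tris/NaCl/DTT/glycerol buffer, and was followed by washing, 0.1% formaldehyde crosslinking, proximity ligation, PCR amplification and Illumina NextSeq500 sequencing. Binding signal is the quotient of each hexamer's read frequency for a factor and its frequency for the tag-only sample.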

[2] = target: T2, ELK1 (Homo sapiens, UniProt P19419 1-428); settings: protein: recombinant; tags: N-terminal GST; dsDNA, one strand shown
T2 sequence: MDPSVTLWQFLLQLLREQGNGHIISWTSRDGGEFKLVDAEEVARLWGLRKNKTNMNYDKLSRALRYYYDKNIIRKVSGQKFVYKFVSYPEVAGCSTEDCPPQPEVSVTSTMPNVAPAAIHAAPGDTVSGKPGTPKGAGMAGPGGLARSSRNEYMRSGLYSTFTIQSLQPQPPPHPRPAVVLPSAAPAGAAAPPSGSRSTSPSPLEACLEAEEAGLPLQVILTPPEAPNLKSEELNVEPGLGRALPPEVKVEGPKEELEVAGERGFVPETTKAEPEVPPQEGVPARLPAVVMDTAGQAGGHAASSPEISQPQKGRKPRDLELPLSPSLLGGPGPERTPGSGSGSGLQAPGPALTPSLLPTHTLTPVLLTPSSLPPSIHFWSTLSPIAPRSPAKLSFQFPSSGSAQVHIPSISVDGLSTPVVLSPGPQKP
In short: as §1

[3] = target: T3, GABPA (Homo sapiens, UniProt Q06546 1-454); settings: protein: recombinant; tags: N-terminal GST; dsDNA, one strand shown
T3 sequence: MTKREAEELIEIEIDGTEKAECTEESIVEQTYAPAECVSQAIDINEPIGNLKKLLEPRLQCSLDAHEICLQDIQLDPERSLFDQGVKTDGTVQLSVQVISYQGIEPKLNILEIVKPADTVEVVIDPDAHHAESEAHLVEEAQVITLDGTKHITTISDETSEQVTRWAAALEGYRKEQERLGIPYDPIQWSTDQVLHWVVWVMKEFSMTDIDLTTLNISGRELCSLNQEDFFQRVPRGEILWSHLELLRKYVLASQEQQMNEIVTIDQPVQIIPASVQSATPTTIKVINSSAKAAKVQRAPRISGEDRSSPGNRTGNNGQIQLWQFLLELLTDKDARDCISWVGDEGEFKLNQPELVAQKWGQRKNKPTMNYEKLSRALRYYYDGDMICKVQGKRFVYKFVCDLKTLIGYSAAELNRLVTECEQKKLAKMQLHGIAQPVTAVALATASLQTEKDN
In short: as §1

[4] = target: T4, ERG (Homo sapiens, UniProt P11308 1-479); settings: protein: recombinant; tags: N-terminal GST; dsDNA, one strand shown
T4 sequence: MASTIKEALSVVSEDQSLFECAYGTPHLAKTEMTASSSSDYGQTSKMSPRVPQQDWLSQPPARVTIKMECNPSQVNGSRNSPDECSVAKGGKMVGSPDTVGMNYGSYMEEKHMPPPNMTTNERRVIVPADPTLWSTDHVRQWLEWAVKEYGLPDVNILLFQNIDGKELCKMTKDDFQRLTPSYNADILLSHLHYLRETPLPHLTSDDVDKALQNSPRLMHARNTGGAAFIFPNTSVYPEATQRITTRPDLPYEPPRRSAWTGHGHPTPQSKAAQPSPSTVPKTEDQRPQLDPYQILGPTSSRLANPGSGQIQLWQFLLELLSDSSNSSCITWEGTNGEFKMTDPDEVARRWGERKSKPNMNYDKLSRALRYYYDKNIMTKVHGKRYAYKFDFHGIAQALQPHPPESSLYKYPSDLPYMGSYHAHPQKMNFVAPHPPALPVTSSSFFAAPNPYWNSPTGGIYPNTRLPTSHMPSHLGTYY
In short: as §1

[5] = target: ELF1 (Homo sapiens, UniProt P32519 1-619); settings: protein: recombinant; tags: N-terminal GST; dsDNA, one strand shown
Sequence of ELF1 (P32519 whole entry): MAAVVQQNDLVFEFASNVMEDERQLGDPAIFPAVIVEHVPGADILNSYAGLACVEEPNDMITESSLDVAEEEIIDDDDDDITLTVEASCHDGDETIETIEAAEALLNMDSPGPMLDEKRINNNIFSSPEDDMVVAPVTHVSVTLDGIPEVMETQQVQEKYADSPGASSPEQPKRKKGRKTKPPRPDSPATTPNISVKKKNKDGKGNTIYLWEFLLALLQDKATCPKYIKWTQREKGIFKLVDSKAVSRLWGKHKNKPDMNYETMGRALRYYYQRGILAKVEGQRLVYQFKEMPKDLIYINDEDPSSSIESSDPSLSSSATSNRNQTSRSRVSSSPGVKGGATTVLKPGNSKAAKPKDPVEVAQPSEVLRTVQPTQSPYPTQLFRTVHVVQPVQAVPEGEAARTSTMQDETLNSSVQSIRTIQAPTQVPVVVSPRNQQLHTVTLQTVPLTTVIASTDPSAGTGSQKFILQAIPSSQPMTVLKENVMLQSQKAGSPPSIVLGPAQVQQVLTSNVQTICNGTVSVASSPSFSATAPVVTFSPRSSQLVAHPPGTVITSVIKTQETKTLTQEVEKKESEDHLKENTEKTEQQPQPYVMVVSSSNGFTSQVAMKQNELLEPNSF
In short: as §1

[6] = target: T5, EHF (Homo sapiens, UniProt Q9NZC4 1-300); settings: protein: recombinant; tags: N-terminal GST; dsDNA, one strand shown
T5 sequence: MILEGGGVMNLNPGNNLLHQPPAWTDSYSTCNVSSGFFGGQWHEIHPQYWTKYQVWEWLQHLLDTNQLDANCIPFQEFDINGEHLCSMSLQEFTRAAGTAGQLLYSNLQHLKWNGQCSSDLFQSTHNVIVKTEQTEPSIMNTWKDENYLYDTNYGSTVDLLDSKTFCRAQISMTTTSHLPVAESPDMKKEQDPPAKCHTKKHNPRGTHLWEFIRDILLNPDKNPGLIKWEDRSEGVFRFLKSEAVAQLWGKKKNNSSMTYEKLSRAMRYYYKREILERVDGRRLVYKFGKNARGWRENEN
In short: as §1

[7] = target: SPI1 (Homo sapiens, UniProt P17947 1-270); settings: protein: recombinant; tags: N-terminal GST; dsDNA, one strand shown
In short: as §1

[8] = target: SPIB (Homo sapiens, UniProt Q01892 1-262); settings: protein: recombinant; tags: N-terminal GST; dsDNA, one strand shown
Sequence of SPIB (Q01892 whole entry): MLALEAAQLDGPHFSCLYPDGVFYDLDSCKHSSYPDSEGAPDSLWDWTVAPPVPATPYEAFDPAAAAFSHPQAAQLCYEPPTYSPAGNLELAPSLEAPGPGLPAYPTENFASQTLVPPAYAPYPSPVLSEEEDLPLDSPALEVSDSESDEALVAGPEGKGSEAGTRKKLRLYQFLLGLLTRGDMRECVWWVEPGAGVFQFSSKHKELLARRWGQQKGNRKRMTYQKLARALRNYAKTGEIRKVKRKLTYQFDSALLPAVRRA
In short: as §1

[9] = target: T6, ELK3 (Homo sapiens, UniProt P41970 1-407); settings: protein: recombinant; tags: N-terminal GST; dsDNA, one strand shown
T6 sequence: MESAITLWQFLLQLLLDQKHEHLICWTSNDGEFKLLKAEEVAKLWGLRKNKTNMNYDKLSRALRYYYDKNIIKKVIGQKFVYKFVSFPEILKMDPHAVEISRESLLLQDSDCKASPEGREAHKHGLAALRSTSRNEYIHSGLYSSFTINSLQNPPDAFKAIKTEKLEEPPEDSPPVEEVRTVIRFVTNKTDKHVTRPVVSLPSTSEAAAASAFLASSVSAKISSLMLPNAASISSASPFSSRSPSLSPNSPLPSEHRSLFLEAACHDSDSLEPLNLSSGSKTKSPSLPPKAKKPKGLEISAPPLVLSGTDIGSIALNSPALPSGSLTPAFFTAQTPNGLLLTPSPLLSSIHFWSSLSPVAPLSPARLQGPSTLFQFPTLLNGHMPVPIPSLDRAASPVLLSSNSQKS
In short: as §1

[10] = target: T7, FEV (Homo sapiens, UniProt Q99581 1-238); settings: protein: recombinant; tags: N-terminal GST; dsDNA, one strand shown
T7 sequence: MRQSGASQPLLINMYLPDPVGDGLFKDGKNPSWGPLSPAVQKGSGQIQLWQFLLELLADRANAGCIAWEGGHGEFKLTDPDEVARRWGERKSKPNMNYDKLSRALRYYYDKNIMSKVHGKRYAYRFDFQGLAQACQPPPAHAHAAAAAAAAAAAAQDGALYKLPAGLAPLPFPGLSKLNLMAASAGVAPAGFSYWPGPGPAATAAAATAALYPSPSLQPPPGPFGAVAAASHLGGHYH
In short: as §1

[11] = target: ETV5 (Homo sapiens, UniProt P41161 1-510); settings: protein: recombinant; tags: N-terminal GST; dsDNA, one strand shown
Sequence of ETV5 (P41161 whole entry): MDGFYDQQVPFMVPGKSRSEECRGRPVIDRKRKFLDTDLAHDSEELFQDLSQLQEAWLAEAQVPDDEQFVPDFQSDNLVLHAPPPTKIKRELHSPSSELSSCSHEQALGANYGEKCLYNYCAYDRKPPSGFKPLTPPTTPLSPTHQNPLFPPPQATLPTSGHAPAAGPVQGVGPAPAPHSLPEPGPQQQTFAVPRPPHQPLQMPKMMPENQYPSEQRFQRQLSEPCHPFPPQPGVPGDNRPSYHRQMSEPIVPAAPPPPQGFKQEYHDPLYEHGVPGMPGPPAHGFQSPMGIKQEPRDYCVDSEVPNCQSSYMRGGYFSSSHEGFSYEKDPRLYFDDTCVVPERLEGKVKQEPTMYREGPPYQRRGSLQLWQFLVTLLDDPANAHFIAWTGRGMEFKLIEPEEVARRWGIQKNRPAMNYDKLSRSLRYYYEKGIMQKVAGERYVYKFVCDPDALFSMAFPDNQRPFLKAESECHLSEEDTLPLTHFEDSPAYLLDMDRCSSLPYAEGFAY
In short: as §1

[12] = target: HSF1 (Homo sapiens, UniProt Q00613 1-529); settings: protein: recombinant; tags: N-terminal GST; chain copies: 3; dsDNA, one strand shown
Sequence of HSF1 (Q00613 whole entry): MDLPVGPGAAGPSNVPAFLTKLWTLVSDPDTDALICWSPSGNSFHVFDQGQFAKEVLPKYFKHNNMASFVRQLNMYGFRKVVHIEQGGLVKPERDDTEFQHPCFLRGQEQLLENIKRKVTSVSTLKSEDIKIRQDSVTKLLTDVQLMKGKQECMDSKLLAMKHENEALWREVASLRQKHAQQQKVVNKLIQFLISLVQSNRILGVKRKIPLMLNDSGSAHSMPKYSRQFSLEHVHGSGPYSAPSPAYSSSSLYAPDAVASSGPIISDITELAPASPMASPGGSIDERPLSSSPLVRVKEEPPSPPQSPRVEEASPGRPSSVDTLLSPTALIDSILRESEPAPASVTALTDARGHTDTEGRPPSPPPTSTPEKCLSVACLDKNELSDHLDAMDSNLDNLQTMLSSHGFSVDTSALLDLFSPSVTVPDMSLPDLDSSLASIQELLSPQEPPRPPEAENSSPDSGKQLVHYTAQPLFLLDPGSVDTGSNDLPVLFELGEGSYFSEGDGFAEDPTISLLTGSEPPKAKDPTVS
In short: as §1

[13] = target: T8, SPIC (Homo sapiens, UniProt Q8N5J4 1-248); settings: protein: recombinant; tags: N-terminal GST; dsDNA, one strand shown
T8 sequence: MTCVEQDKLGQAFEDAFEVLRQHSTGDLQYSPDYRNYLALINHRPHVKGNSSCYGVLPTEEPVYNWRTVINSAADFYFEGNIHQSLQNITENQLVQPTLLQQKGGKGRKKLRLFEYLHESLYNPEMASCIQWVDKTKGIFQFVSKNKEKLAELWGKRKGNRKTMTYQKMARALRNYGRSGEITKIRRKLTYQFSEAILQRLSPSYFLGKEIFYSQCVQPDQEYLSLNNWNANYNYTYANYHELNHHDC
In short: as §1

[14] = target: ELF4 (Homo sapiens, UniProt Q99607 1-663); settings: protein: recombinant; tags: N-terminal GST; dsDNA, one strand shown
Sequence of ELF4 (Q99607 whole entry): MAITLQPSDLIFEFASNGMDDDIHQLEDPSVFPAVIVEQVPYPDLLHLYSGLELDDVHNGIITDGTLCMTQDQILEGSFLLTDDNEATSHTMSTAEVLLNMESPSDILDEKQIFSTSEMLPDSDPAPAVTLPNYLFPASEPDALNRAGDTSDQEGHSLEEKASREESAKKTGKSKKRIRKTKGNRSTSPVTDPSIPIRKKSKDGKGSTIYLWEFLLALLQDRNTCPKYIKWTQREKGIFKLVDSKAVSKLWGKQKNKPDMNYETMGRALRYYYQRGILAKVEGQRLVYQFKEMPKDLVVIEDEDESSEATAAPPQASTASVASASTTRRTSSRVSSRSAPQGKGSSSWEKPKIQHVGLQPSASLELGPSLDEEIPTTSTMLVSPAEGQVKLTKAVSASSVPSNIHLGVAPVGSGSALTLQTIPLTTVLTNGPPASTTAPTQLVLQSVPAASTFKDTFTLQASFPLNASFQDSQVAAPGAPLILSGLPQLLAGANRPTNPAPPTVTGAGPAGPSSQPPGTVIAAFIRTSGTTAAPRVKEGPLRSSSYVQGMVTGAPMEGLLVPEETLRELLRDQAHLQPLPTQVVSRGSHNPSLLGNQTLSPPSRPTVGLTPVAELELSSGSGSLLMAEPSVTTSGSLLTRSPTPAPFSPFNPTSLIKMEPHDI
In short: as §1

[15] = target: T9, ELK4 (Homo sapiens, UniProt P28324-2 1-405); settings: protein: recombinant; tags: N-terminal GST; dsDNA, one strand shown
T9 sequence: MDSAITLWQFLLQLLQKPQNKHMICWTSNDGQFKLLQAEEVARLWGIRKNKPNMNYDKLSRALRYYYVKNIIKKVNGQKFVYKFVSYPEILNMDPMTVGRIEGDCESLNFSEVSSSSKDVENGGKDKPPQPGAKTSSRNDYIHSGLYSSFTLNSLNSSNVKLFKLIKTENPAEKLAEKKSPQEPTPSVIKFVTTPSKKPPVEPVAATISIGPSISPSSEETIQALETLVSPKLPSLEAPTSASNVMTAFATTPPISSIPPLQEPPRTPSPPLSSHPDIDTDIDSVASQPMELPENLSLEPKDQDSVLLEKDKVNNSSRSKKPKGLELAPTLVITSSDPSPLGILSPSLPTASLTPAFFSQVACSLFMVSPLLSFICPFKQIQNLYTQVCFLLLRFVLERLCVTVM
In short: as §1

[16] = target: T10, ETV2 (Homo sapiens, UniProt O00321 1-342); settings: protein: recombinant; tags: N-terminal GST; dsDNA, one strand shown
T10 sequence: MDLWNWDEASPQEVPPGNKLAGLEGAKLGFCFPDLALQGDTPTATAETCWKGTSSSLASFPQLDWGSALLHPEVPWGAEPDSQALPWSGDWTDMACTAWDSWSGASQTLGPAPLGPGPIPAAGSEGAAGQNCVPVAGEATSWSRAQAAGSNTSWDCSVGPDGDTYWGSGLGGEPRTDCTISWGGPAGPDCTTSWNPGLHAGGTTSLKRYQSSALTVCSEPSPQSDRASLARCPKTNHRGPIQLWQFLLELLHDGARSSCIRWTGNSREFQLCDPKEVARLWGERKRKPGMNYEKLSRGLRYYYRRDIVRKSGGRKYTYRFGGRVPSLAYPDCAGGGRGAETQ
In short: as §1

[17] = target: T11, ELF3 (Homo sapiens, UniProt P78545 1-371); settings: protein: recombinant; tags: N-terminal GST; dsDNA, one strand shown
T11 sequence: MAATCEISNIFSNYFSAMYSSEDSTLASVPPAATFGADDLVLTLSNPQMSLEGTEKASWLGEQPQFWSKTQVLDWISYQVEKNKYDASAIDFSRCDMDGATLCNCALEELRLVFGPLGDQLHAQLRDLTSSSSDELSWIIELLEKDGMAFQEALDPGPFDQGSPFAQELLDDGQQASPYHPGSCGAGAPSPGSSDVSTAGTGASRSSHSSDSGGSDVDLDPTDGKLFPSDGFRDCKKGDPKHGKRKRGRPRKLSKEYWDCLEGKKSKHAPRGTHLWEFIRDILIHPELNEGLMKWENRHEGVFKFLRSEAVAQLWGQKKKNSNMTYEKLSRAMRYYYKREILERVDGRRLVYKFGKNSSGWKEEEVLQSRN
In short: as §1

[18] = target: CRX (Homo sapiens, UniProt O43186 1-299); settings: protein: recombinant; tags: N-terminal GST; dsDNA, one strand shown
Sequence of CRX (O43186 whole entry): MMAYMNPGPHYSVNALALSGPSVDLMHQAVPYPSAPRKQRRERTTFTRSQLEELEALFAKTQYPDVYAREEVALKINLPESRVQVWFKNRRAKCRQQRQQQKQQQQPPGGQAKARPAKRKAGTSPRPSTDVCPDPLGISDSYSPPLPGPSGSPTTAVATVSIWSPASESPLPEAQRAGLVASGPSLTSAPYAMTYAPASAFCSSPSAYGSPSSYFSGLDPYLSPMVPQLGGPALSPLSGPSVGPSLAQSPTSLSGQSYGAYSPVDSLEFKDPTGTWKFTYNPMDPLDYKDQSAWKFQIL
In short: as §1

[19] = target: ETV1 (Homo sapiens, UniProt P50549 1-477); settings: protein: recombinant; tags: N-terminal GST; dsDNA, one strand shown
Sequence of ETV1 (P50549 whole entry): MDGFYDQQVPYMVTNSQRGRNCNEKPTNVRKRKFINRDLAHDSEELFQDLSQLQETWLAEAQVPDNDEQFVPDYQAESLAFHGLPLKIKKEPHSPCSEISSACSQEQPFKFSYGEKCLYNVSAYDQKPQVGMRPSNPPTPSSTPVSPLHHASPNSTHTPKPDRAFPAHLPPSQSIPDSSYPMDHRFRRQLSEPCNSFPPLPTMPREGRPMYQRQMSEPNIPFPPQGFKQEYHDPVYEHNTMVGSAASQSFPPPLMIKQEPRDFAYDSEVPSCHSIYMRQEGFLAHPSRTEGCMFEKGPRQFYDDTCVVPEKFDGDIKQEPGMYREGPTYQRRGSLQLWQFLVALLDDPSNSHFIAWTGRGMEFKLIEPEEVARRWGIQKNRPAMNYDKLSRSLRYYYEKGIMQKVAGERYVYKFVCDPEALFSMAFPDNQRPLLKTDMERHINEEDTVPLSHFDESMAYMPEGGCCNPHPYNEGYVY
In short: as §1

Sequence: TTTCTT
- binding signal [1]: 1.42 fold enrichment (6-mer frequency, TF over GST control)
- binding signal [2]: 1.3 fold enrichment (6-mer frequency, TF over GST control)
- binding signal [3]: 1.42 fold enrichment (6-mer frequency, TF over GST control)
- binding signal [4]: 1.37 fold enrichment (6-mer frequency, TF over GST control)
- binding signal [5]: 1.38 fold enrichment (6-mer frequency, TF over GST control)
- binding signal [6]: 1.29 fold enrichment (6-mer frequency, TF over GST control)
- binding signal [7]: 1.37 fold enrichment (6-mer frequency, TF over GST control)
- binding signal [8]: 1.24 fold enrichment (6-mer frequency, TF over GST control)
- binding signal [9]: 1.31 fold enrichment (6-mer frequency, TF over GST control)
- binding signal [10]: 1.23 fold enrichment (6-mer frequency, TF over GST control)
- binding signal [11]: 1.22 fold enrichment (6-mer frequency, TF over GST control)
- binding signal [12]: 1.7 fold enrichment (6-mer frequency, TF over GST control)
- binding signal [13]: 1.24 fold enrichment (6-mer frequency, TF over GST control)
- binding signal [14]: 1.33 fold enrichment (6-mer frequency, TF over GST control)
- binding signal [15]: 1.17 fold enrichment (6-mer frequency, TF over GST control)
- binding signal [16]: 1.24 fold enrichment (6-mer frequency, TF over GST control)
- binding signal [17]: 1.3 fold enrichment (6-mer frequency, TF over GST control)
- binding signal [18]: 1.46 fold enrichment (6-mer frequency, TF over GST control)
- binding signal [19]: 1.38 fold enrichment (6-mer frequency, TF over GST control)

Source: paper PMC7862700, “An all-to-all approach to the identification of sequence-specific readers for epigenetic DNA modifications on cytosine”
